For some assays here: Entries with a potency or affinity are not part of this list. Activity calls are given as the source filed them.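 How the source made its calls, unless noted: active means primary screen activator hit with a dose response curve and TRPC4 channel activation at any tested dose; inactive means no activation, no dose response, or not a primary hit.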
Key:
[1] = system: TRPC4 beta (transient receptor potential cation channel C4), mouse; assay: TRPC4 cation channel opening, retest – cell-based, Fluo4 calcium, HEK293 TRPC4beta/mu-opioid, duplicates, 10 µM, confirmation (AID 2426;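 active means fluorescence ratio normalized to control raised more than 50% in primary screen plus both repeat runs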); conditions: Fluo4 calcium fluorescence, at 10 µM; stronger effect = higher value
[2] = system: transient receptor potential cation channel C4 beta (TRPC4), mouse; assay: TRPC4 cation channel opening, second retest – cell-based, second round, Fluo4, HEK293 TRPC4beta/mu-opioid, 1 µM, confirmation (AID 2461;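 active means primary screen active and over 50% activation in each of two duplicate runs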); conditions: Fluo4 calcium fluorescence, at 1 µM; stronger effect = higher value
[3] = system: TRPC4 (transient receptor potential cation channel C4 beta), mouse; assay: potentiation of DAMGO EC20 TRPC4 response – cell-based, second round, Fluo-4, HEK293 TRPC4beta/mu-opioid, 1 µM, confirmation (AID 2554;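 active means primary screen hit whose fluorescence ratio, in both repeats, exceeds the weak agonist control mean by 3 SD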); conditions: DAMGO EC20, Fluo-4 calcium flux, at 1 µM; stronger effect = higher value
[4] = system: TRPC4 beta (transient receptor potential cation channel C4), mouse; assay: potentiation of DAMGO EC20 TRPC4 response – cell-based, Fluo-4, HEK293 TRPC4beta/mu-opioid, confirmation (AID 2555;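 active means primary screen hit whose calcium fluorescence ratio, in both repeats, exceeds the weak agonist control mean by 3 SD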); conditions: DAMGO EC20, Fluo-4 calcium flux, at 10 µM; stronger effect = higher value
[5] = target: Short transient receptor potential channel 4 (Mus musculus) (UniProt Q9QUQ5); assay: blockers of DAMGO-evoked TRPC4 calcium flux – cell-based, Fluo4, HEK293 TRPC4beta/mu-opioid, confirmation (AID 2636;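 active means calcium signal cut by more than 3 SD below the full-agonist control yet still positive, in both repeats and the earlier primary screen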); conditions: at 10 µM; stronger effect = higher value
[6] = target: Short transient receptor potential channel 4 (Mus musculus) (UniProt Q9QUQ5); assay: blockers of DAMGO-evoked TRPC4 calcium flux – cell-based, second round, Fluo4, HEK293 TRPC4beta/mu-opioid, 1 µM, confirmation (AID 2637;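 active means calcium signal ratio cut to more than 3 SD under the fully stimulated control mean yet still positive, in both repeats and the primary screen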); conditions: at 1 µM; stronger effect = higher value
[7] = target: Short transient receptor potential channel 4 (Mus musculus) (UniProt Q9QUQ5); assay: calcium entry via TRPC4 opening agents – cell-based, HEK293 TRPC4/mu-opioid, Fluo-4 calcium, dose response (AID 434937)
[8] = target: Short transient receptor potential channel 4 (Mus musculus) (UniProt Q9QUQ5); assay: potentiation of DAMGO-evoked TRPC4 calcium signal – cell-based, HEK293 TRPC4/mu-opioid, Fluo-4 calcium, EC20 DAMGO, dose response (AID 434941;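 active means earlier screen potentiator hit that boosts the TRPC4 ion channel at some dose, with a dose response; inactive means no potentiation, no dose response, or not a prior hit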;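 further: calcium entry triggered by an EC20 dose of DAMGO at the co-expressed mu-opioid receptor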)
[9] = target: Short transient receptor potential channel 4 (Mus musculus) (UniProt Q9QUQ5); assay: block of DAMGO-driven TRPC4 calcium entry – cell-based, HEK293 TRPC4/mu-opioid, Fluo-4 calcium, dose response (AID 434942;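 active means primary screen inhibitor hit that blocks the TRPC4 channel at some tested dose, yielding a dose curve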)
[10] = target: Short transient receptor potential channel 6 (Mus musculus) (UniProt Q61143); assay: TRPC6 blockade by TRPC4 inhibitor hits – cell-based, HEK293, membrane potential dye, duplicate, selectivity assay for TRPC4 inhibitor project, confirmation (AID 434948;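 active means active in primary screen and both duplicates, each dropping signal beyond three positive-control SD with fluorescence still positive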); conditions: HEK293 TRPC6, membrane potential dye fluorescence, at 10 µM, stimulated with maximal-effect acetylcholine; stronger effect = higher value
[11] = target: Short transient receptor potential channel 6 (Mus musculus) (UniProt Q61143); assay: TRPC6 opening by TRPC4 activator hits – cell-based, HEK293, membrane potential dye, duplicate, selectivity assay for TRPC4 activator project, confirmation (AID 434950;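 active means membrane potential signal rise above negative control mean plus 3 SD in both duplicates, also active in the earlier TRPC4 screen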); conditions: HEK293 TRPC6, membrane potential fluorescence, at 10 µM; activation: stronger effect = higher value; outcome: activation
[12] = target: Short transient receptor potential channel 6 (Mus musculus) (UniProt Q61143); assay: positive modulators of mouse TRPC6 channel – HEK293 cells, membrane potential dye, duplicate, selectivity assay for TRPC4 potentiator project, confirmation (AID 434952;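 active means compound raising the membrane signal above positive-control mean plus 3 SD in both repeats, and a primary screen hit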); conditions: HEK293 TRPC6, membrane potential dye fluorescence, at 10 µM, maximal acetylcholine added after compound; stronger effect = higher value
[13] = target: Short transient receptor potential channel 4 (Mus musculus) (UniProt Q9QUQ5); assay: calcium flux activators in TRPC4/5HT1a cells, counter-screen for TRPC4 activator project, cell-based, second counter screen, HEK293 TRPC4/5HT1a, Fluo-4 (AID 434977;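 active means calcium signal rise above buffer-control mean plus 5 SD in both duplicates, and also a hit in the primary screen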); conditions: Fluo-4 calcium flux, at 10 µM; stronger effect = higher value
[14] = serotonin-gated TRPC4 signal block – cell-based, second counter screen, HEK293 TRPC4/5HT1a, Fluo-4, counter-screen for TRPC4 inhibitor project, confirmation (AID 434978;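 active means primary screen active whose calcium signal fell more than 3 SD beyond the full-serotonin control mean in both duplicate plates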;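 further: serotonin given first at submaximal then at maximal dose after compound preincubation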); conditions: Fluo-4 calcium flux, at 10 µM, serotonin added to trigger calcium flux; stronger effect = higher value
[15] = system: TRPC4 (mouse), co-expressed with 5HT1a in HEK293; assay: enhancement of serotonin-evoked TRPC4 response – cell-based, second counter screen, HEK293 TRPC4/5HT1a, Fluo-4, counter-screen for TRPC4 potentiator project, confirmation (AID 434979;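 active means signal rise over 3 SD above mean of control wells given weak agonist, in both repeats and first screen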); conditions: Fluo-4 calcium flux, at 10 µM, serotonin added at its EC20 dose; stronger effect = higher value
[16] = nonspecific calcium rise without TRPC4 – cell-based, HEK293 mu-opioid receptor line, counter-screen for TRPC4 activator project, confirmation (AID 449723;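 active means hit in primary screen, with calcium signal over 5 SD above buffer well mean in both duplicates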;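 further: counter screen cells carry the mu-opioid receptor alone and lack TRPC4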); conditions: HEK293 mu-opioid cells, Fluo-4 calcium fluorescence, at 10 µM; stronger effect = higher value
[17] = nonspecific potentiation of DAMGO calcium response – cell-based, HEK293 mu-opioid receptor line, counter-screen for TRPC4 allosteric potentiator project, confirmation (AID 449724;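 active means calcium signal rise more than 3 SD above the low-dose agonist control mean, in both duplicate plates and the primary screen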); conditions: HEK293 mu-opioid receptor cells, Fluo-4 calcium flux, at 10 µM, compound added before EC20 DAMGO stimulus; stronger effect = higher value

Sequence of Short transient receptor potential channel 4 (Mus musculus) (Q9QUQ5 whole entry, looked up): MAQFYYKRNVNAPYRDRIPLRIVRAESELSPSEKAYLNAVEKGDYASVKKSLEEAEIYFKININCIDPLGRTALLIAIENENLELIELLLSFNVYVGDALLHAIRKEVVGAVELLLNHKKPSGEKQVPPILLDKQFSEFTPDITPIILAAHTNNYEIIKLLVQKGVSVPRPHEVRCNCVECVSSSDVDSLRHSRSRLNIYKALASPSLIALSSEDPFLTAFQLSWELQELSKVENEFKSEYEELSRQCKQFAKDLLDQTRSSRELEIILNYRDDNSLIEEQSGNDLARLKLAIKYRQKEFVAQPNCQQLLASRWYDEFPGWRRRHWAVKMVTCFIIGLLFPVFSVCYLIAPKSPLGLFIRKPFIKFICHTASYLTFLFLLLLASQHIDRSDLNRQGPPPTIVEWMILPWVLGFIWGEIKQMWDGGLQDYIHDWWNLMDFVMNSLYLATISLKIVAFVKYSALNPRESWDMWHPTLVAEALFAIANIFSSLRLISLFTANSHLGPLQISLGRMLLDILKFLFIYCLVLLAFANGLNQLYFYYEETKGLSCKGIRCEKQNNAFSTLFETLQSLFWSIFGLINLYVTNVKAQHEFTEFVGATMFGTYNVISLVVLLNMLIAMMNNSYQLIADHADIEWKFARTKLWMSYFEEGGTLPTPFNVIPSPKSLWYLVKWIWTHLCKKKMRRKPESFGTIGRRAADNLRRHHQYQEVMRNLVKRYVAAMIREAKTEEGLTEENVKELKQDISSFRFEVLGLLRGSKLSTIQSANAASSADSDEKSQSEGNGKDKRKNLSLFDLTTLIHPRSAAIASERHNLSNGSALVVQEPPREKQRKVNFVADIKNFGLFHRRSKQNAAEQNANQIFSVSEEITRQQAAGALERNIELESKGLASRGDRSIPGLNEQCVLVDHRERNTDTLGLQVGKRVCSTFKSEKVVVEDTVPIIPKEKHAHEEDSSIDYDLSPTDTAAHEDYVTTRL
Sequence of Short transient receptor potential channel 6 (Mus musculus) (Q61143 whole entry, looked up): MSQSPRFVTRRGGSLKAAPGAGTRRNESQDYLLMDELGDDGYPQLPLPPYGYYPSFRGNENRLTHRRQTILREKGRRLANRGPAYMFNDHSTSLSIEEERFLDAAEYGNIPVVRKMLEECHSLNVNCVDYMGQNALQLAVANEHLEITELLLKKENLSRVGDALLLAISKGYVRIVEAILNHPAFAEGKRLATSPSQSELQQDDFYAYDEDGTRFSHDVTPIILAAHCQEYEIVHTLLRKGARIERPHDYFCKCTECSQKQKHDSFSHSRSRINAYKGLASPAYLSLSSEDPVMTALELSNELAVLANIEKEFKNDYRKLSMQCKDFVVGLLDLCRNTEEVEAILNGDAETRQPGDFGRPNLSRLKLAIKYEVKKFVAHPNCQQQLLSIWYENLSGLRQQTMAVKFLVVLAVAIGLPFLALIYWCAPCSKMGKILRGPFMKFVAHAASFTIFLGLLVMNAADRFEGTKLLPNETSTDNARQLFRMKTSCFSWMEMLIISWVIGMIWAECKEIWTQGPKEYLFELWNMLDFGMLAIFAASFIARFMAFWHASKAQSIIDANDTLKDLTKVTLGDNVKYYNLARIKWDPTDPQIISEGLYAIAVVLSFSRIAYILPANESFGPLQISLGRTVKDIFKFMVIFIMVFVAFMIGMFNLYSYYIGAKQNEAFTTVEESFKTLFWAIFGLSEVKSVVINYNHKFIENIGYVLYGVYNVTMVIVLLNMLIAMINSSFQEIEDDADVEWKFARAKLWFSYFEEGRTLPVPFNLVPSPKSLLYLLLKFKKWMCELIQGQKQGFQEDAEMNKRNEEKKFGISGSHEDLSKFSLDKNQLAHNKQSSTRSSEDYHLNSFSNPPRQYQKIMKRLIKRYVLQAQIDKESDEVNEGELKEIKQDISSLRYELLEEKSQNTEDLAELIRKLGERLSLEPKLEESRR

CCCn1c(=O)c(C(=O)NCC2CCCO2)c(O)c2ccccc21 (configuration not stated)
inactive: outcome [1] | outcome [2] | outcome [5] | outcome [6] | outcome [7] | outcome [8] | outcome [9] | outcome [10] | outcome [11] | outcome [12] | outcome [13] | outcome [14] | outcome [16] | outcome [17]
active: potentiation [3] 16% | potentiation [4] 11% | potentiation [15] 7.45%

Cc1ccc(SC(CC(=O)c2ccc(C(C)(C)C)cc2)C(=O)O)cc1 (configuration not stated)
inactive: outcome [1] | outcome [2] | outcome [3] | outcome [4] | outcome [5] | outcome [6] | outcome [7] | outcome [8] | outcome [9] | outcome [10] | outcome [11] | outcome [12] | outcome [13] | outcome [14] | outcome [15] | outcome [16] | outcome [17]

CC(C)CCOc1ccc(C(=O)NCC(c2ccco2)N(C)C)cc1 (configuration not stated)
inactive: outcome [1] | outcome [2] | outcome [3] | outcome [4] | outcome [6] | outcome [7] | outcome [8] | outcome [9] | outcome [10] | outcome [11] | outcome [12] | outcome [13] | outcome [14] | outcome [15] | outcome [16] | outcome [17]
active: inhibition [5] 89%

CCCn1c(N)c(C(=O)CSc2n[nH]c(-c3ccc(C)cc3)n2)c(=O)[nH]c1=O
inactive: outcome [1] | outcome [2] | outcome [3] | outcome [4] | outcome [5] | outcome [6] | outcome [7] | outcome [8] | outcome [9] | outcome [10] | outcome [11] | outcome [12] | outcome [13] | outcome [14] | outcome [15] | outcome [16] | outcome [17]

Cn1c(CN2CCN(c3ccccc3NS(C)(=O)=O)CC2)nc2ccccc21
inactive: outcome [1] | outcome [2] | outcome [3] | outcome [4] | outcome [5] | outcome [6] | outcome [7] | outcome [8] | outcome [9] | outcome [10] | outcome [11] | outcome [12] | outcome [13] | outcome [14] | outcome [15] | outcome [16] | outcome [17]

CCOC(=O)C1CCN(c2nc3ccccc3nc2C(C#N)C(=O)OCCOC)CC1 (configuration not stated)
inactive: outcome [1] | outcome [2] | outcome [3] | outcome [4] | outcome [5] | outcome [6] | outcome [7] | outcome [8] | outcome [9] | outcome [10] | outcome [11] | outcome [12] | outcome [13] | outcome [14] | outcome [15] | outcome [16] | outcome [17]

COC(=O)[C@H](Cc1ccccc1)NC(=O)c1ccc2ccccc2n1
inactive: outcome [1] | outcome [2] | outcome [3] | outcome [5] | outcome [6] | outcome [7] | outcome [8] | outcome [9] | outcome [10] | outcome [11] | outcome [12] | outcome [13] | outcome [14] | outcome [16] | outcome [17]
active: potentiation [4] 81% | potentiation [15] 59.7%

CC(C)(C)NC(=S)N/N=C\c1ccc(-c2ccc([N+](=O)[O-])cc2)o1
active: potentiation, percent of control [12] 142% | potentiation [15] 15.4%
inactive: outcome [1] | outcome [2] | outcome [3] | outcome [4] | outcome [5] | outcome [6] | outcome [7] | outcome [8] | outcome [9] | outcome [10] | outcome [11] | outcome [13] | outcome [14] | outcome [16] | outcome [17]

CC(=O)N1N=C(c2ccc(Br)cc2)OC1(C)CC(=O)Nc1ccccc1 (configuration not stated)
active: potentiation [15] 13.4%
inactive: outcome [1] | outcome [2] | outcome [3] | outcome [4] | outcome [5] | outcome [6] | outcome [7] | outcome [8] | outcome [9] | outcome [10] | outcome [11] | outcome [12] | outcome [13] | outcome [14] | outcome [16] | outcome [17]

Cc1ccc(C)c(N2CCN(CCCNC(=O)CCn3c(=O)c4cccn4c4cccnc43)CC2)c1
inactive: outcome [1] | outcome [2] | outcome [3] | outcome [4] | outcome [5] | outcome [6] | outcome [7] | outcome [8] | outcome [9] | outcome [10] | outcome [11] | outcome [12] | outcome [13] | outcome [14] | outcome [15] | outcome [16] | outcome [17]

O=C(c1ccccc1)c1coc2ccc(O)c(CN3CCOCC3)c12
inactive: outcome [1] | outcome [2] | outcome [3] | outcome [4] | outcome [5] | outcome [6] | outcome [7] | outcome [8] | outcome [9] | outcome [10] | outcome [11] | outcome [12] | outcome [13] | outcome [14] | outcome [15] | outcome [16] | outcome [17]

O=C(NCC(c1ccco1)N1CCc2ccccc2C1)c1ccc(F)cc1 (configuration not stated)
inactive: outcome [1] | outcome [2] | outcome [3] | outcome [4] | outcome [5] | outcome [6] | outcome [7] | outcome [8] | outcome [9] | outcome [10] | outcome [11] | outcome [12] | outcome [13] | outcome [14] | outcome [15] | outcome [16] | outcome [17]

CSc1ccc(/C=N\NC(=O)CC(=O)NC(C)C)cc1
inactive: outcome [1] | outcome [2] | outcome [3] | outcome [4] | outcome [5] | outcome [6] | outcome [7] | outcome [8] | outcome [9] | outcome [10] | outcome [11] | outcome [12] | outcome [13] | outcome [14] | outcome [15] | outcome [16] | outcome [17]

Cn1ncc(C#N)c1/N=C/N(Cc1ccccc1)Cc1ccccc1
inactive: outcome [1] | outcome [2] | outcome [3] | outcome [4] | outcome [5] | outcome [6] | outcome [7] | outcome [8] | outcome [9] | outcome [10] | outcome [11] | outcome [12] | outcome [13] | outcome [14] | outcome [15] | outcome [16] | outcome [17]

CCc1c(C)nc2c(-c3ccccc3)c(C)nn2c1Nc1ccc(NC(C)=O)cc1
inactive: outcome [1] | outcome [2] | outcome [3] | outcome [5] | outcome [6] | outcome [7] | outcome [8] | outcome [9] | outcome [10] | outcome [11] | outcome [12] | outcome [13] | outcome [14] | outcome [16] | outcome [17]
active: potentiation [4] 14% | potentiation [15] 74%

CCCc1c(-c2ccc(O)cc2)nn(-c2ccc(O)cc2)c1-c1ccc(O)cc1
active: potentiation [4] 20% | potentiation [15] 23.9%
inactive: outcome [1] | outcome [2] | outcome [3] | outcome [5] | outcome [6] | outcome [7] | outcome [8] | outcome [9] | outcome [10] | outcome [11] | outcome [12] | outcome [13] | outcome [14] | outcome [16] | outcome [17]

Reference: PubChem BioAssay
